LYPLA2 inh: LYPLA2 (human) inhibition in PME1 counter-screen; inhibition, % at 5.9 µM; O95372; recombinant LYPLA2, FP-Rh probe fluorescence polarization; 0.38% of 320,000 active;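 active means inhibition above the screen-wide mean plus 3 SD, limit set per campaign, cut at about 26% in these data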;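 further: 0% = LYPLA2 with DMSO and 100% = wells lacking LYPLA2 enzyme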
PME-1 inh: PME-1 (human) inhibition | Q9Y570 | recombinant PME-1, FP-Rh probe fluorescence polarization | inhibition, % at 5.9 µM | 0.53% of 320,000 active;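 active means inhibition above the campaign mean of all compounds plus 3 SD, cut at about 26% in these data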;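 further: competitive labeling of PME-1 active site by serine hydrolase directed probe; 0% = PME-1 with DMSO and 100% = wells lacking PME-1 enzyme; inhibitors block probe labeling so polarization falls and inhibition rises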
Target sequence (Q9Y570 whole entry, looked up): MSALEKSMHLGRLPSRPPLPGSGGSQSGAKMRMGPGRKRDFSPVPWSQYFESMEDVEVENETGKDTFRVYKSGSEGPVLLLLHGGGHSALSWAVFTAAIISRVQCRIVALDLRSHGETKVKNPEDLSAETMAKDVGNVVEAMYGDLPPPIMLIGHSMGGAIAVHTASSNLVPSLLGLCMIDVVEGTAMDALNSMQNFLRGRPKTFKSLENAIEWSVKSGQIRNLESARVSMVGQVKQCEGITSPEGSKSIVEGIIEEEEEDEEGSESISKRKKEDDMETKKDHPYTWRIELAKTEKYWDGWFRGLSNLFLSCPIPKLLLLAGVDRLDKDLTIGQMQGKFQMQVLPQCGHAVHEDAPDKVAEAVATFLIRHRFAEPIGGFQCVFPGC
GSTO1 inh: GSTO1 inhibition, counter-screen for RBBP9 inhibitors; P78417; inhibition, % at 5.96 µM; AID 1974; recombinant GSTO1, activity-based probe fluorescence polarization; 1.1% of 300,000 active;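 active means inhibition above the campaign mean inhibition plus 3 SD, cut at about 35% in these data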;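 further: 0% = GSTO1-1 with DMSO and 100% = wells lacking GSTO1-1 enzyme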
PAD4 FP inh: PAD4 (human) enzyme inhibition; Q9UM07; recombinant PAD4, RCA probe fluorescence polarization; inhibition, % at 6.36 µM; 0.41% of 330,000 active; AID 485272;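 active means percent inhibition above a cutoff equal to the mean of all tested compounds plus 3 SD, cut at about 15% in these data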;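 further: 0% = PAD4 with RCA probe and DMSO and 100% = probe without PAD4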
LYPLA1 counter: blocks human lysophospholipase 1, a PME1 counter-screen | O75608 | recombinant LYPLA1, FP-Rh probe fluorescence polarization | inhibition, % at 5.9 µM | 0.16% of 320,000 active | AID 2174;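 active means inhibition above the mean of all tested compounds plus 3 SD, set per campaign, cut at about 14% in these data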;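 further: inhibitors block serine hydrolase probe labeling of LYPLA1 so polarization falls; 0% = enzyme with DMSO and 100% = wells lacking LYPLA1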
Target sequence (O75608 whole entry, looked up): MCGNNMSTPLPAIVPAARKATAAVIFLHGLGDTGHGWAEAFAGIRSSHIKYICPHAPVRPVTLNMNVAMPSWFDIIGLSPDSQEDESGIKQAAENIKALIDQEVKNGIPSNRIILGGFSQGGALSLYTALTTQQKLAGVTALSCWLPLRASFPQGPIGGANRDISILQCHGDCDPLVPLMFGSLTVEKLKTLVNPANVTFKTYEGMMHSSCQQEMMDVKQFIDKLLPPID
Fam108B counter: blocks mouse Fam108B hydrolase in RBBP9 counter-screen; recombinant Fam108B, FP-Rh probe fluorescence polarization; inhibition, % at 9.51 µM; 0.33% of 300,000 active; AID 1947;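 active means inhibition above the screen mean inhibition plus 3 SD, computed separately per campaign, cut at about 18% in these data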;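 further: inhibitors lower polarization as less probe binds the enzyme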
LYPLA2 conf: counter-screen for PME1 inhibitors: confirmation of human LYPLA2 inhibitors; inhibition, % at 5.9 µM; shares compounds with LYPLA2 inh; 72% of 1,100 active; recombinant LYPLA2, FP-Rh probe fluorescence polarization; AID 2232;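 active means mean inhibition across replicates above the hit cutoff set in the primary screen, cut at about 26% in these data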;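 further: blocked labeling of the enzyme by serine hydrolase FP-Rh probe lowers polarization; 0% = enzyme with DMSO and 100% = wells lacking LYPLA2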
LYPLA2 ABPP: inhibitors of human LYPLA2 | shares compounds with LYPLA2 inh | rhLYPLA2 in mouse brain proteome, gel ABPP FP-Rh | 30% of 150 active | inhibition, % at 20 µM;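 active means inhibition of LYPLA2 enzyme probe labeling above about 50%, limit read from the data; inactive means inhibition below that limit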;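 further: loss of FP-Rh probe labeling of the LYPLA2 gel band measured as band density; 0% = DMSO only control band and 100% = blank gel background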
An asterisk follows results filed as active; x = no result given. Only some compounds are listed: those with a hit (about 1.8% of all), similar ones and a draw of the others.

SMILES | LYPLA2 inh | PME-1 inh | GSTO1 inh | PAD4 FP inh | LYPLA1 counter | Fam108B counter | LYPLA2 conf | others
Oc1ccc(Br)cc1C=Nc1ccc(Cl)cc1 | -1.6 | -3.2 | 0.7 | -2.8 | 0.5 | -2.9 | x
COc1ccc(-n2c(SCc3ccccn3)nc3c(c2=O)SCC3)cc1OC | -2.1 | 0.3 | 4.7 | 2.5 | -0.1 | 5.0 | x
CCC(CC)C(=O)Nc1ccc(C(=O)Nc2cc(C)on2)cc1 | 7.5 | 0.2 | -3.1 | -1.6 | 4.1 | 0.0 | x
COc1cccc(CN(C)C(=O)c2ccc(Oc3ccccc3)cc2)c1OC | 29.9* | 6.7 | 5.7 | 0.6 | 3.8 | 2.8 | 7.0
COc1ccc(N2CCN(C(=O)C3CCN(S(=O)(=O)c4ccccc4)CC3)CC2)cc1 | 37.5* | 19.4 | 5.4 | -2.3 | -1.9 | 1.8 | 44.1*
CC(NCc1ccc(OCc2ccc(Cl)cc2)cc1)C(O)c1ccccc1 (stereo not drawn) | 39.0* | -7.7 | -0.6 | 0.1 | 1.5 | 3.0 | 38.1*
Cc1ccc(SCC(=O)OCC(=O)N(CCC#N)c2ccccc2)cc1 | 0.2 | -3.9 | x | -12.4 | 1.2 | x | x
NC(=S)NN=C1c2ccccc2-c2ccccc21 | 1.1 | -7.6 | -7.7 | -1.1 | -1.2 | -6.8 | x
O=C1c2ccccc2NC(c2ccc(-c3ccccc3F)o2)N1O (stereo not drawn) | -0.8 | 7.5 | x | -4.0 | 0.3 | x | x
NC(=O)c1cc([N+](=O)[O-])ccc1NCc1cccc([N+](=O)[O-])c1 | 29.4* | 6.0 | -0.8 | -1.3 | 4.3 | -0.1 | 28.8*
CC(C)COc1ccc(C(=O)NNC(=O)c2ccc(=O)[nH]c2)cc1 | 6.0 | 2.6 | x | -0.2 | 2.5 | x | x
Fc1ccccc1COc1ccc(Br)cc1CNCc1ccncc1 | 27.0* | 6.1 | 9.8 | 5.5 | -3.6 | 3.7 | 2.0
Cc1cc(-c2ccccc2)nc(N/N=C/c2ccccc2)n1 | -3.5 | 8.8 | -1.2 | -4.8 | 4.9 | 2.3 | x
CC(C)CN(C(=O)COC(=O)C12CC3CC(CC(C3)C1)C2)c1c(N)n(Cc2ccccc2)c(=O)[nH]c1=O | -0.1 | 1.8 | -2.7 | -6.2 | -1.6 | 3.5 | x
O=C(NCc1ccccn1)c1cccc(S(=O)(=O)NCc2ccccc2)c1 | -3.0 | 4.6 | 6.4 | 5.9 | 2.8 | -2.0 | x
Cn1c(=O)c2c(ncn2CC(=O)N/N=C/C(Cl)=C/c2ccccc2)n(C)c1=O | 32.4* | 3.4 | -1.3 | -0.6 | 7.9 | 0.5 | 22.1
CNC(=O)CC1C(=O)N(C)C(=S)N1NC(=O)c1ccc(Cl)cc1 (stereo not drawn) | 7.1 | 2.0 | 10.5 | -1.3 | 2.0 | -8.4 | x
COc1ccc(Br)cc1C1Nc2cccc3cccc(c23)N1 | -4.4 | -0.3 | 4.4 | -8.9 | -1.0 | 2.1 | x
COc1ccc(C(=O)NC(=S)Nc2ccc(NC(=O)c3ccco3)cc2)cc1[N+](=O)[O-] | 5.6 | -6.1 | 1.6 | -0.7 | -0.7 | -7.0 | x
Cc1cc(=O)oc2cc(Oc3ccc(C(N)=O)cc3[N+](=O)[O-])ccc12 | 33.1* | 4.8 | 1.4 | -1.9 | 3.6 | 5.8 | 26.3*
O=C(CN1CCN(C/C=C/c2ccccc2)CC1)Nc1cc([N+](=O)[O-])ccc1Cl | 30.9* | 3.8 | 4.3 | -3.5 | 21.7* | 1.1 | 28.5*
CCCOc1ccc(C(=O)NNC(=S)NC(=O)c2ccccc2[N+](=O)[O-])cc1 | 26.9* | -4.9 | 15.3 | -0.2 | -1.1 | -4.8 | 29.0*
O=[N+]([O-])c1ccc(C(O)CN2CCN(C/C=C/c3ccccc3)CC2)cc1 (stereo not drawn) | 62.2* | 3.7 | 12.4 | 0.4 | 7.6 | -5.3 | 54.1* | LYPLA2 ABPP=36.0
COc1ccc(OC2CCN(S(=O)(=O)c3ccc(C(C)=O)cc3)CC2)cc1 | 16.6 | 4.8 | 1.0 | 3.1 | 9.2 | 3.6 | x
O=Cc1cc(Br)c(OC(=O)N2CCOCC2)c(Br)c1 | 1.7 | 0.6 | -4.0 | -4.1 | 1.5 | -3.8 | x
SMILES | LYPLA2 inh | PME-1 inh | GSTO1 inh | PAD4 FP inh | LYPLA1 counter | Fam108B counter | LYPLA2 conf | others
COC(=O)C1(Cc2cc(-c3ccc([N+](=O)[O-])cc3)no2)CCN(C(=O)OC(C)(C)C)CC1 | 7.7 | 0.3 | 6.4 | -2.1 | 0.2 | 1.5 | x
Cc1ccc(S(=O)(=O)N(C)CC(=O)O/N=C(\N)c2ccc([N+](=O)[O-])cc2)cc1 | 67.1* | -10.0 | -1.9 | 2.5 | 7.1 | -4.6 | 58.4* | LYPLA2 ABPP=0.0
CCCCOc1ccc(CSc2nc(C)[nH]c2[N+](=O)[O-])cc1[N+](=O)[O-] | 49.8* | -0.7 | -38.9 | 9.2 | 11.4 | 2.5 | 54.3* | LYPLA2 ABPP=20.0
COc1ccc(N2CCN(Cc3nc(-c4ccccc4)no3)CC2)cc1 | 26.0* | -5.1 | -1.9 | 2.5 | 5.5 | 0.1 | 15.9
CC(=O)c1ccc(N2CCN(c3ccnc4cc(Cl)ccc34)CC2)cc1 | 35.8* | -2.1 | -1.3 | -1.2 | 5.3 | 0.5 | 26.9*
O=Cc1cccc(Oc2ccc([N+](=O)[O-])cc2[N+](=O)[O-])c1 | 41.5* | 5.9 | 5.3 | 0.5 | 0.1 | -2.6 | 27.2*
COc1ccc(NCc2nnc(SCC(=O)Nc3ccccc3)n2C)cc1 | 1.3 | 2.4 | 6.7 | 1.6 | 7.7 | 0.2 | x
Cc1noc(C)c1CN1C(=O)NC(Cc2ccccc2)(Cc2ccccc2)C1=O | 3.7 | -4.3 | 0.3 | -3.1 | 3.8 | -2.5 | x
Cc1cc(CCCCCCCCc2cc(C)cc(=O)o2)oc(=O)c1 | 37.4* | -4.3 | -1.9 | -1.2 | 13.6 | 2.0 | 44.8*
CC(C)C(NC(=O)c1ccccc1NC(=O)c1ccccc1)C(=O)NCCCn1ccnc1 (stereo not drawn) | 28.6* | 3.0 | 5.8 | 0.1 | 4.0 | 0.5 | -0.9
COc1ccc(CCNC(=O)c2ccc(NC(=O)CC3SC(N4CCCC4)=NC3=O)cc2)cc1 (stereo not drawn) | 52.0* | -4.1 | -2.3 | 2.9 | -0.3 | 4.9 | 57.8* | LYPLA2 ABPP=25.0
CN(C)C(=O)N1CCC(C(=O)N2CCCC(C(=O)c3ccc(C(C)(C)C)cc3)C2)CC1 (stereo not drawn) | 34.1* | 3.1 | 5.5 | 2.1 | 4.1 | 1.9 | 33.9*
O=C(CN1C(=O)NC2(CCCCC2)C1=O)Nc1ccc2[nH]c(=O)[nH]c2c1 | -4.1 | 1.3 | x | 1.1 | -1.2 | x | x
O=C(c1ccc(CSc2nc3ccncc3[nH]2)cc1)N1CCN(c2cccc(Cl)c2)CC1 | 32.7* | 1.7 | -4.3 | 0.0 | -0.6 | -0.9 | 30.8*

Screening results (PubChem BioAssay)
